# PLAP act – PLAP enzyme activators, biochemical, luminescence, HTS. activation fold at 20 µM. purified PLAP enzyme, luminescent substrate read-out; active compounds read high. Alkaline phosphatase, placental type (Homo sapiens), P05187. actives 1.2% (n = 96,000); in the data active = activation fold above about 2
# HePTP inhibitor – inhibitors of human HePTP phosphatase, primary screen, biochemical, absorbance, leukemia target; inhibition, % at 20 µM; recombinant HePTP phosphatase activity, OD absorbance; actives 0.64% (n = 110,000); in the data active = inhibition above about 50%
# Target sequence (P35236 whole entry, looked up): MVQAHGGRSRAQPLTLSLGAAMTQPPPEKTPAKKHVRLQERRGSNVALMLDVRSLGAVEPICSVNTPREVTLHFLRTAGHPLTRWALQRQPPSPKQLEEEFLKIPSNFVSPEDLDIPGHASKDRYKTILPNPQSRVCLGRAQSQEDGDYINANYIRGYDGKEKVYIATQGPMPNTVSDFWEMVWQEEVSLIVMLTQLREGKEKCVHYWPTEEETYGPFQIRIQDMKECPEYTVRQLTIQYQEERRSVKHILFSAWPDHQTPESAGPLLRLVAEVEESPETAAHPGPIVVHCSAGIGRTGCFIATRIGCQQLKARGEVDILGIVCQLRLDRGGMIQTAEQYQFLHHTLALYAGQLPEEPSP
# Mac1 fbg inh – inhibitors of CD11b/CD18 adhesion to fibrinogen, primary screen, K562 cells, luminescence; Integrin beta-2 (Homo sapiens) + Integrin alpha-M (Homo sapiens), P05107+P11215; ATPlite luminescence; Mn2+ added to activate the integrin; inhibition, % at 10 µM; actives 0.54% (n = 93,000); AID 1497, 2009;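 active = primary inhibition of 50% or more at 10 µM, then 40% or more on retest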
# Mac1 fbg enh – enhancers of CD11b/CD18 adhesion to fibrinogen, primary screen, K562 cells, luminescence; Integrin beta-2 (Homo sapiens) + Integrin alpha-M (Homo sapiens), P05107+P11215; ATPlite luminescence; activation, % at 10 µM; actives 0.07% (n = 93,000);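 active = 10 µM primary screen giving 50% or more activity, confirmed by 40% or more on retest at that dose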
# Hits are given with their value; – = inactive; · = no result shown. This is a sample that favours compounds with a hit; in the whole collection about 1.5% have one here.
SMILES,PLAP act,HePTP inhibitor,Mac1 fbg inh,Mac1 fbg enh
CCOC(=O)N1CCC(NC(=O)C2CCN(C(=O)N3CCOc4ccccc43)CC2)CC1,2.1,–,–,–
C/C(=N\NC(=O)c1c[nH]c2ccccc12)c1ccco1,2.3,–,–,–
COc1ccc(NC(=O)/C(=C\c2cccnc2)NC(=O)c2ccccc2)cc1,·,–,·,·
COc1cccc(N2C(=O)C3C4C=CC(C4)C3C2=O)c1 (centres undefined),·,–,·,·
CCCCn1c(NC(=O)CC)c(C#N)c2nc3ccccc3nc21,–,–,–,–
CCOC(=O)c1ccc(N2NC(=O)/C(=C/c3ccc(-c4ccc(Cl)c(C(=O)O)c4)o3)C2=O)cc1,·,50.6,·,·
Nc1nc2n(n1)C1(CCCCC1)C1=C(CCCC1)N2,2.1,–,–,–
Cc1c(Cl)ccc2c1NC(C(=O)O)C1CC=CC21 (centres undefined),·,103.2,·,·
CCCc1cc(C(=O)Cc2nc3ccccc3s2)c(O)cc1O,–,·,·,·
CCOC(=O)C1=C(C)OC(N)=C(C(=O)OCC)C1c1ccc([N+](=O)[O-])cc1 (centres undefined),·,–,·,·
O/N=C1/C2C3CC4C2/C(=N\O)C2C1C3C42 (centres undefined),·,–,·,·
Cc1cc(/C=C(/C(=O)c2ccccc2)c2nc3ccccc3[nH]2)c(C)n1-c1ccccc1,·,–,·,·
CC(=O)NC1=NC(=O)/C(=C\c2ccc(-c3ccccc3C(=O)O)o2)S1,·,51.0,·,·
Cc1ccc(S(=O)(=O)N2C(=O)CC[C@@H]2C(=O)N2CCn3c4c(c5cc(C)ccc53)CCCC42)cc1 (some centres undefined),·,–,·,·
CCC1C(=O)N(c2nc(-c3ccc(I)cc3)cs2)N=C1C (centres undefined),·,–,·,·
O=C(c1ccco1)c1cn[nH]c1-c1ccc(Cl)cc1O,2.9,–,–,–
Cc1ccc(-c2nc3cc(Cl)ccc3o2)cc1NC(=O)c1cccs1,·,–,·,·
O=C(NCc1ccco1)c1cc(-c2ccccc2)nc2ccccc12,–,–,–,–
CCOc1ccc(N2C(=O)NC(=O)/C(=C/c3ccc(-c4ccc(C(=O)O)c(Cl)c4)o3)C2=O)cc1,·,102.6,·,·
CC1=C(C(=O)OCc2ccccc2)C(c2cccc(Br)c2)C2=C(CC(C)(C)CC2=O)N1 (centres undefined),·,–,·,·
CSc1ccc(/C=N\NC(=O)C2COc3cc4ccccc4cc3O2)cc1 (centres undefined),·,–,·,·
CCCCn1c(NC(=O)c2ccccc2Cl)c(C#N)c2nc3ccccc3nc21,–,–,105.7,–
C/C(=N\N=C1\NC(=O)C(CC(=O)Nc2ccccc2)S1)c1ccc([N+](=O)[O-])cc1 (centres undefined),·,–,·,·
COc1ccc(OC)c(N(CC(=O)Nc2cccnc2)S(=O)(=O)c2ccccc2)c1,2.2,·,–,–
CC1=NNC(=O)C1C(c1ccccc1)C(C#N)C#N (centres undefined),2.2,·,–,–
SMILES,PLAP act,HePTP inhibitor,Mac1 fbg inh,Mac1 fbg enh
COCc1cc(C)nc(N2CCN(c3ccccc3)CC2)c1C#N,–,–,–,–
COc1ccc(OC)c(C2c3c(-c4ccccc4)n[nH]c3C(=O)N2c2ccccc2)c1 (centres undefined),·,–,·,·
CCOc1ccc(N2C(=O)NC(=O)/C(=C\c3ccc(N(CC)CC)cc3OC)C2=O)cc1,·,–,·,·
CCc1cc(C(=O)COc2ccccc2F)c(O)cc1O,–,–,84.0,–
CCOC(=O)c1ccc(NC(=O)CN(c2ccc(F)cc2)S(=O)(=O)c2ccccc2)cc1,·,–,·,·
CCn1c(/C=N/NC(=O)c2ccccc2)nc2ccccc21,·,–,·,·
Cc1ccccc1C1=N/C(=C\c2ccc(Br)o2)C(=O)O1,·,59.5,·,·
Cc1c(NC(=O)c2ncn[nH]2)cccc1-c1nc2ccccc2s1,·,·,–,–
COc1ccc(CCNC(=O)c2cc(-c3ccc(C)c(C)c3O)n[nH]2)cc1OC,2.1,·,–,–
Cc1cccc(OCC(=O)NC2C3CC4CC(C3)CC2C4)c1 (centres undefined),·,–,·,·
CCOC(=O)CSc1nnc(-c2cccc(OC)c2)n1-c1ccccc1,·,93.8,·,·
O=C(NCc1ccco1)c1cc(-c2ccco2)nc2ccccc12,·,103.3,·,·
O=c1cc(-c2ccccc2)[nH]c2nc3ccccc3n12,–,–,–,–
COc1ccc(C(=O)NCC2(c3ccc(OC)c(OC)c3)CCCCC2)c(OC)c1,·,–,·,·
O=C(Nc1cccc2ccccc12)c1cc(-c2ccco2)nc2ccccc12,·,102.0,·,·
CCc1cccc(NC(=O)CSCc2cc(=O)[nH][nH]2)c1,2.5,·,–,–
CCc1ccc(C(=O)CN(C#N)c2nc(C)cc(C)n2)cc1,2.7,·,·,·
CC(C)c1ccc(S(=O)(=O)/N=C2/C=C(Sc3ncn[nH]3)C(=O)c3ccccc32)cc1,·,·,101.8,–
COc1ccccc1CNC(=O)CSCc1cnn(-c2ccccc2)c1-n1cccc1,2.7,·,–,–
CCOC(=O)N1CCC(NC(=O)CC(NS(=O)(=O)c2ccc(Cl)cc2)c2ccco2)CC1 (centres undefined),–,–,–,–
CCOc1ccc(/C=C2\C(=O)NC(=O)N(c3cccc(Br)c3)C2=O)cc1Cl,·,–,·,·
Cc1c(O)ccc(-c2[nH]ncc2-c2nc3ccccc3s2)c1O,2.2,·,–,–
O=C(NCCNc1ccc(Cl)cc1[N+](=O)[O-])c1ccc(F)cc1,·,–,·,·
CC(=O)CCc1c(C)c2cccc(C)c2[nH]c1=S,·,–,·,·
Cc1ccc(N/N=C/c2c(C)[nH]n(-c3ccc(C)c(C)c3)c2=O)c(C)c1,·,–,·,·
SMILES,PLAP act,HePTP inhibitor,Mac1 fbg inh,Mac1 fbg enh
O=C1NC(=S)N(c2ccc(F)cc2)C(=O)/C1=C/c1ccc(-c2cccc(C(=O)O)c2)o1,·,–,·,·
CCc1c(C)[nH]c2nc3ccccc3n2c1=O,2.3,·,–,–
O=C1NC(=S)N(c2ccc(Cl)cc2)C(=O)/C1=C/C=C/c1ccccc1,·,61.9,·,·
Nc1c(C(=O)NCc2ccc(F)cc2)c2nc3ccccc3nc2n1CCCN1CCOCC1,2,·,–,–
Oc1ccc(N=Cc2cc(Br)cc(Br)c2O)cc1,·,–,·,·
O=C1CC(NCc2cccs2)C(=O)N1c1ccc(Cl)cc1 (centres undefined),–,–,66.0,–
COc1c(Br)cc(Cl)cc1/C=C1\C(=O)NC(=S)N(c2ccc(C)cc2)C1=O,·,102.9,·,·
O=C(O)c1ccc(-n2c(-c3cc(-c4ccco4)[nH]n3)n[nH]c2=S)cc1,–,·,·,·
O=C(/C=C/c1ccco1)Nc1ccccc1C(=O)O,·,95.5,·,·
COc1ccc(CCN2C(=O)/C(=C3/C(=O)N(C)c4ccccc43)SC2=S)cc1OC,·,–,·,·
N#Cc1cc2c(nc1SCc1cccnc1)CCC2,–,–,–,–
CC1=C/C(=N\OS(=O)(=O)c2ccccc2)C(C)=CC1=O,–,·,96.8,–
CCC(NC(=O)Nc1nnc(C(F)(F)F)s1)(C(F)(F)F)C(F)(F)F,–,–,107.3,–
Cc1ccc(C(=O)c2cn[nH]c2-c2cc(Cl)ccc2O)cc1,2.3,·,–,–
Cc1onc(-c2ccccc2)c1C(=O)Nc1cccc(Oc2ccccc2)c1,·,–,·,·
